Bioassay records (PubChem)
D2 ag-1 = agonists of human D2 dopamine receptor. P14416. AID 485358. HEK293 T-REx D2 cells, calcium flux agonist mode. hit rate 0.53% among 340,000. activation, % at 2 µM;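 active = activation over 3 SD above normal in the single-dose calcium agonist read, cut at about 30% in these data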
Target sequence (P14416 whole entry, looked up): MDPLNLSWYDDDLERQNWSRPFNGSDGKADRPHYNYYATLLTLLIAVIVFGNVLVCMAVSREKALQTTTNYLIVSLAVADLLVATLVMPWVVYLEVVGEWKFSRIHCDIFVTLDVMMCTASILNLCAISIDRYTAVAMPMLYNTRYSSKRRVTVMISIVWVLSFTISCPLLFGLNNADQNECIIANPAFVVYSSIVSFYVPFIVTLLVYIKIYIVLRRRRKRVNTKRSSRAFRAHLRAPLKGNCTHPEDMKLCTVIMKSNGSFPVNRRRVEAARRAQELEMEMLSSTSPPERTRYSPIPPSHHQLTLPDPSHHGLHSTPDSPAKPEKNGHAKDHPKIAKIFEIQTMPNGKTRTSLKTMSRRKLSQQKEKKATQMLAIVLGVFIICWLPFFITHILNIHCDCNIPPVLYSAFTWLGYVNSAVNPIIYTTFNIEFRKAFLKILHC
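Agonism is scored from calcium flux in a force-coupled, inducible HEK293 cell line expressing D2, read kinetically for 180 s after compound addition against dopamine controls.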
D2 PAM-1 = human D2 receptor positive allosteric modulation | AID 624464 | hit rate 0.23% among 360,000 | P14416 | DiscoveRx D2 beta-arrestin cells, luminescence, 90 min; 100% = 57 uM dopamine signal | potentiation, % (test concentration not listed); in the data active = potentiation above about 50%
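D2 cells co-treated with compound plus 50 nM dopamine (EC20) for 90 min at 37 deg C to detect potentiation. Beta-arrestin recruitment was read as enzyme-fragment luminescence after 1 h at ambient temperature. Full response was set by 57 uM dopamine.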
D2 ag-2 = human D2 receptor agonism in beta-arrestin assay | hit rate 0.084% among 360,000 | P14416 | AID 624465 | activation, % (no concentration beside the values) | DiscoveRx PathHunter D2 beta-arrestin, luminescence, 90 min; 100% = 57 uM dopamine signal; in the data active = activation above about 40%
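DiscoveRx PathHunter D2 beta-arrestin cells (2,100/well) attached overnight, then compound-stimulated 90 min at 37 C in HBSS/10 mM HEPES/0.1% Tween-20 buffer; beta-galactosidase complementation read by luminescence after 1 h at ambient temperature. Dopamine 57 uM final (EC100) as control.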
D2 PAM-2 = D2 dopamine receptor (human) potentiation. AID 485347. hit rate 0.34% among 340,000. P14416. potentiation, % at 10 µM. HEK293 T-REx D2, calcium flux, EC20 dopamine potentiation;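 active = potentiation over 3 SD above the plate norm, cut at about 30% in these data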
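Using a no-wash calcium dye in inducible, force-coupled HEK293 Trex cells expressing D2, we tracked fluorescence each second for 180 s after compound, then for 180 s after EC20 dopamine to detect augmented signalling.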
D2 antag = D2 dopamine receptor (human) antagonism; P14416; HEK293 TREx D2 cells, calcium flux, dopamine EC80; inhibition, % at 10 µM; hit rate 2% among 340,000; in the data active = inhibition above about 30%; inactive = below that, where a call was filed
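HEK293 T-REx D2 cells, tet-induced, calcium dye no-wash. Cpd pintool add, 180 s kinetic, then EC80 DA, 180 s kinetic. Ca flux read.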
Numbers stand for hits; . = inactive; ? = inconclusive; / = no result given. The list is not random: actives were taken first. Their share in the collection is about 2.4%.

SMILES | D2 ag-1 | D2 PAM-1 | D2 ag-2 | D2 PAM-2 | D2 antag
COc1cc(Cl)c(C)cc1NC(=O)COC(=O)C1=COCCO1 | . | . | . | . | 31.6
COc1ccc(NC(=O)COC(=O)C2CCN(S(=O)(=O)c3cccs3)CC2)cc1OC | / | . | . | / | /
CCOc1ccc(CCNC(=O)c2sc3nc4n(c(=O)c3c2C)CCCC4)cc1OCC | . | / | / | . | /
Cc1ccc2c(C)c(C(=O)Nc3c(C)n(C)n(-c4ccccc4)c3=O)oc2c1C | . | . | 45 | . | .
CCCCS(=O)(=O)CC(COc1ccccc1)OC(=O)c1ccccc1 (configuration not stated) | . | . | . | . | 35
O=C(CSc1nnc(NC(=O)c2cccc(F)c2)s1)NCC1CCCO1 (configuration not stated) | / | . | . | . | /
CC(C)c1ccc(O)c(C(=O)c2cnn(-c3ccccc3)c2)c1 | / | . | . | / | /
Cn1c(CCN2CCCCC2)nc2cc(NS(=O)(=O)c3ccc(Cl)cc3)ccc21 | . | . | . | . | .
CN1CCN(C(=O)c2c(O)c3cccc4c3n(c2=O)CC4)CC1 | . | . | . | . | .
CCN(C(=O)Cc1c(C(=O)O)[nH]c2ccccc12)c1ccc(OC)cc1 | . | . | . | . | 53
Cc1ccc(NC2=C(Cl)C(=O)c3ccccc3C2=O)cc1 | . | . | . | . | .
O=S(=O)(CCn1cccc1)CCn1cccc1 | . | . | . | 30.2 | .
CCOC(=O)c1sc(NC(NC(=O)c2ccco2)(C(=O)OC)C(F)(F)F)nc1C (configuration not stated) | . | . | . | . | 33.8
Cc1nn(CC(=O)N2CCN(c3cccc(C(F)(F)F)c3)CC2)c(=O)c2cccn12 | . | . | . | . | .
Cc1cccc(NC(=O)c2cccc(S(=O)(=O)N(C)c3ccccc3)c2)n1 | . | . | . | . | .
CN(CCCNC(=O)CCCOc1cc(=O)n(C)c2ccccc12)Cc1ccccc1 | . | . | . | . | .
O=C1C(=O)c2cccnc2-c2ncccc21 | / | ? | 56.1 | / | /
COc1ccc(CN2CCC(C(=O)c3ccc(Cl)cc3)CC2)cc1 | . | . | . | . | 35
COc1ccc(/C=C/C(=O)NC(=S)NNC(=O)c2c(-c3ccccc3)noc2C)cc1 | . | . | . | . | .
Cc1cc(C)cc(NC(=O)NCC(O)COc2ccc([N+](=O)[O-])cc2)c1 (configuration not stated) | . | . | . | . | 38.2
Cc1cc(C)n(CC(=O)c2ccc(Cl)cc2)n1 | . | . | . | 39.0 | .
CN(C)c1ccc(S(=O)(=O)NCC(=O)NCCC2=CCCCC2)cc1[N+](=O)[O-] | . | . | . | . | 31.4
CCOC1OC(=O)C(Cl)=C1Nc1ccc(C)cc1 (configuration not stated) | . | . | . | . | .
CCN1/C(=C/C(C)=O)Sc2ccc(OC)cc21 | / | . | . | / | /
Cc1cccc(-n2nnc(C(=O)NCc3ccccn3)c2N)c1 | . | . | . | . | 31
SMILES | D2 ag-1 | D2 PAM-1 | D2 ag-2 | D2 PAM-2 | D2 antag
O=C(CN1CCN(c2ccccc2F)CC1)c1ccc(O)c(O)c1 | 61 | . | . | . | .
O=c1cc(-c2ccccc2)n2c(SCc3ccc([N+](=O)[O-])cc3)nnc2[nH]1 | . | / | / | . | /
COP(=O)(/C=C/c1ccccc1)C(O)c1ccc(F)cc1 (configuration not stated) | . | . | . | . | 44.9
Cc1ccc(C(O)c2ncc(-c3ccccc3C(F)(F)F)[nH]2)cc1F (configuration not stated) | / | . | . | / | /
Cc1noc(C)c1S(=O)(=O)NCc1cccc(Cl)c1 | . | . | . | . | .
COCCNC(=O)CN(c1cc(Cl)ccc1OC)S(=O)(=O)c1ccc(C)c([N+](=O)[O-])c1 | . | . | . | . | 58.8
COc1cc2[nH]c(=O)n(Cc3ccc(C(=O)NCc4ccccc4)cc3)c(=O)c2cc1OC | . | / | / | . | /
CCOC(=O)c1sc(NC(=O)CSc2n[nH]c(-c3ccccc3)n2)c(C#N)c1C | . | . | . | . | 39
Cc1cccc(C2C=C(c3ccc(C)c(C)c3)Nc3nnnn32)c1 (configuration not stated) | . | / | / | . | /
